Experimental findings from PubChem BioAssay (NCATS) are described below.

Several values for one entry are separate records, joined by “and”; a condition that tells them apart may be missing. Equal values may be shown once. Records with an inconclusive call do not appear. Activity calls are given as the source filed them. Unless noted, calls come from the whole dose curve; as a rule, active = well fitted curve in the direction sought with a large enough effect; inconclusive = small, poorly fitted or top-dose-only effect, or another doubt; inactive = no such curve, though single readings can be large; an effect the other way counts as inactive or inconclusive.

Assay [1] has as its target Alpha-galactosidase A (Homo sapiens) (UniProt P06280). Nature of the assay: Counterscreen for Glucocerebrosidase Inhibitors: qHTS Assay for Human alpha-Galactosidase at pH 4.5 (AID 992). Note: 0% is about no effect. The procedure, abridged:
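Read-out is 4-methylumbelliferone fluorescence (365 nm excitation, 440 nm emission) after a pH 10 NaOH/glycine stop. Reactions held 2 nM enzyme and 80 uM substrate at pH 4.5 for 20 min at room temperature.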
Background: A counterscreen serves to expose hits that act by an unwanted route or on another target.

In assay [2] the target is alpha-glucosidase (Oryza sativa, rice) (UniProt Q653V4). Kind of assay: Counterscreen for Glucocerebrosidase Inhibitors: qHTS Assay for Rice alpha-Glucosidase at pH 5.0 (AID 997).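 Note: 0% = full activity with enzyme and -100% = basal without enzyme.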 Summed up:
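Rice alpha-glucosidase (4 nM final) with 400 uM 4-methylumbelliferyl-alpha-D-glucopyranoside in citrate buffer pH 5.0, 20 min at room temperature, stopped at pH 10; fluorescence 365/440 nm, compounds 0.7 nM–77 uM, AC50 from Hill fits.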

The nature of assay [3]: qHTS Assay for Lipid Storage Modulators (AID 1519; calls by dose curve; note: potency is the fitted concentration of half-maximal effect; for activity change, negative = inhibition: % is set by controls: 0 for no effect and ±100 for the full control effect). The following applies: Drosophila S3 cells, BODIPY lipid droplet/cell ratio, laser cytometry, cells loaded with oleic acid. The procedure, abridged: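 Cells seeded at 5,000 per well were treated with compounds over a concentration series and loaded with oleic acid (400 uM, as added). Lipid droplet fluorescence (488 nm excitation, 500-530 nm channel) was read by laser-scanning cytometry and normalized to 20 uM Triacsin C.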
(qHTS replaces the single test concentration by a dilution series.)

The target in assay [4] is DNA repair nuclease/redox regulator APEX1 (Homo sapiens) (UniProt P27695). Nature of the assay: qHTS Validation Assay for Inhibitors of the Human Apurinic/apyrimidinic Endonuclease 1 (APE1) (AID 1705;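 note: TAMRA fluorescence gain over two minutes as APE1 cuts a quenched THF abasic duplex; % is set by controls: 0 for no effect and ±100 for the full control effect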). The procedure, abridged: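 Human APE1 was preincubated with compound for 15 min at room temperature, then 50 nM (final) THF-abasic double-stranded DNA substrate bearing 5'-TAMRA and 3'-BHQ-2 was added. Incision-driven fluorescence rise (ex 525/em 598 nm) was read kinetically.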
Chain of DNA repair nuclease/redox regulator APEX1 (Homo sapiens) (P27695 whole entry, looked up): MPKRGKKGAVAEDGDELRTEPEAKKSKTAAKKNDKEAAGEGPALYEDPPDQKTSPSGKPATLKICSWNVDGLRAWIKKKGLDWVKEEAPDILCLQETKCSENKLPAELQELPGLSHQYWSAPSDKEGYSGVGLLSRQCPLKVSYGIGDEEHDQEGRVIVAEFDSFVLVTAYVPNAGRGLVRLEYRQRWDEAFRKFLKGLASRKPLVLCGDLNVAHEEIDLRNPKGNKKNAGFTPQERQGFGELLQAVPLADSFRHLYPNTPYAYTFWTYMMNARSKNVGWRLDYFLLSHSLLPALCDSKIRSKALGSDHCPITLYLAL

The nature of assay [5]: Counterscreen for APE1 Inhibitors: Fluorescent Dye Displacement Validation Assay (AID 1707).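 Note: plate controls were ThO with dsDNA and no compound for no effect and ThO without dsDNA for full effect.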 The procedure, abridged: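 ThO 250 nM + dsDNA 50 nM (THF abasic site, 5'-TAMRA), Tris-HCl pH7.5/50mM NaCl/2 mM MgCl2/0.01% Tween-20; compounds pin-transferred; ex 480/em 540 nm endpoint. Neutral = no compound; no-DNA ThO wells = negative control.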
Assay [6] has as its target Endonuclease 4 (Escherichia coli (strain K12)) (UniProt P0A6C1). Nature of the assay: Counterscreen for APE1 Inhibitors: qHTS Validation Assay for Inhibitors of Endonuclease IV (AID 1708). Note: % is set by controls: 0 for no effect and ±100 for the full control effect. The procedure, abridged: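 Concentration-response counterscreen run identically to the APE1 assay: 15 min room-temperature preincubation of 2 nM enzyme with compound, reaction started with 50 nM quenched abasic DNA, progress taken from kinetic fluorescence.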

Assay [7] is described as follows: qHTS for differential inhibitors of proliferation of Plasmodium falciparum line 7G8 (AID 1815).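 For activity change, negative = inhibition: plate controls were vehicle wells for no effect and reference inhibitor wells for full effect.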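 Note: parasite growth measured after three days of incubation.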 Note: potency is the fitted concentration of half-maximal effect.
Assay [8] is described as follows: qHTS for differential inhibitors of proliferation of Plasmodium falciparum line GB4 (AID 1816).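 For activity change, negative = inhibition: 0% = vehicle DMSO and -100% = reference inhibitor.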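 Note: parasite growth measured after 72 h incubation.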 Note: potency is the fitted concentration of half-maximal effect. The settings on record: Potency: Plasmodium falciparum GB4 proliferation inhibition.
Assay [9] can be described thus: qHTS for differential inhibitors of proliferation of Plasmodium falciparum line 3D7 (AID 1876). Note: potency is the fitted concentration of half-maximal effect.
Assay [10] can be described thus: qHTS for differential inhibitors of proliferation of Plasmodium falciparum line D10 (AID 1877).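 For activity change, negative = inhibition: plate controls were vehicle wells for no effect and reference inhibitor wells for full effect.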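 Note: parasites grown with compound for 72 h before DNA staining.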 Note: potency is the fitted concentration of half-maximal effect.
Where [11] appears, read: measured here: cell count channel max response.
[12] abbreviates: measured here: lipid channel max response.

Chain of Alpha-galactosidase A (Homo sapiens) (P06280 whole entry, looked up): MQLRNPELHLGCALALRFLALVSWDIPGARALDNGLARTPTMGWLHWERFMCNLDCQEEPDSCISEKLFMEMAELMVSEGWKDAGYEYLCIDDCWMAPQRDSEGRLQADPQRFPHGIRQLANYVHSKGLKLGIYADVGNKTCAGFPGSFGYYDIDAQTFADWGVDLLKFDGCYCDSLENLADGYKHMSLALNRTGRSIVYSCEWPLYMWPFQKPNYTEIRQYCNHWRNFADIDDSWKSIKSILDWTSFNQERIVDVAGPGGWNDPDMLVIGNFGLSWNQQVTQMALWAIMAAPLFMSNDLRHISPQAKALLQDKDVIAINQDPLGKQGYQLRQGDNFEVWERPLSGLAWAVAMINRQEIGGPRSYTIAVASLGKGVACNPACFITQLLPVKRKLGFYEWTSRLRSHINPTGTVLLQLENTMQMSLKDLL

As to `c1ccc(CN2CCC3(CCCc4ccccc43)CC2)cc1`, the compound was called inactive in [1] and in assay [2]. The activity change, negative = inhibition in assay [3] (at 57.5 µM (top of the series)) is -2.7% (inactive). The max response is -38% in assay [3] (setting [11]) and -39.4% in assay [3] (setting [12]). Moreover, the Potency result in assay [4], in assay [5] and in assay [6] was “inactive” in each case. Further, the Potency in assay [7] was 5.01 µM (active); in assay [8], 5.62 µM (active); in assay [9] it was 10 µM (active); in assay [10], 12.6 µM (active).

For `CC#CCOC(=O)c1c(C)nc2sc3c(c2c1N)CCC(O)C3` (configuration not stated), the activity change, negative = inhibition in assay [3] (at 57.5 µM (top of the series)) is -1.83% (inactive). The max response in assay [3] (setting [11]) is 5.64%; in [3] (setting [12]) it was 4.05%. For the same compound, the Potency result in [4], in [5], in assay [6] and in assay [10] was “inactive” throughout. Further, in assay [9], the Potency was 11.2 µM (active).

`OC[C@H]1O[C@@H](n2cnc3cncnc32)[C@H](O)[C@@H]1O`: in [3] (at 57.5 µM (top of the series)), the activity change, negative = inhibition was -4.73% (inactive). Further, the max response is 0.328% in assay [3] (setting [11]) and -1.94% in assay [3] (setting [12]). Moreover, the Potency entry in [4], in assay [5], in assay [6] and in assay [7] was “inactive” each time. Further, the Potency in assay [9] was 5.01 µM (active).

Regarding `CN(C)S(=O)(=O)c1ccc2c(c1)/C(=C/c1cc3c([nH]1)CCCC3)C(=O)N2`, the compound was called inactive in assay [1] and in assay [2]. In addition, the Potency in [3] was 28.2 µM (active); in [7] it was 4.47 µM (active); in [8], 5.01 µM (active); in [9] it was 3.55 µM (active); in assay [10], 3.55 µM (active). For the same compound, the max response in assay [3] (setting [11]) is 59.5%; in assay [3] (setting [12]), -52.8%. Further, the Potency entry in assay [4], in [5] and in assay [6] was “inactive” in each case.

Regarding `COc1ccc(C(=O)NCc2cccnc2)cc1C(=O)NCc1cccnc1`, the compound was classed as inactive in assay [1] and in assay [2]. Moreover, the activity change, negative = inhibition is 1.2% (inactive) in [3] (at 25.7 µM (top of the series)) and 1.17% (inactive) in assay [3] (at 57.5 µM (top of the series)). In addition, the max response is -2.62% and -3.84% in assay [3] (setting [11]); -2.28% and -1.65% in [3] (setting [12]). In addition, the Potency entry in [4], in [5], in assay [6], in assay [8], in assay [9] and in [10] was “inactive” in each case.

In the case of `CCCc1c(OCCCOc2ccc(OCC(=O)O)cc2)ccc(C(C)=O)c1O`, the compound was called inactive in assay [1] and in assay [2]. In addition, the activity change, negative = inhibition in assay [3] (at 57.5 µM (top of the series)) was 1% (inactive). For the same compound, the max response came out at 51.1% in assay [3] (setting [11]) and 51.4% in assay [3] (setting [12]). Besides, the Potency entry in assay [4], in [5], in assay [7], in [8], in assay [9] and in assay [10] was “inactive” in each case.

On to `O=C(O)/C(=C/c1c(C(=O)O)[nH]c2cc(Cl)cc(Cl)c12)c1ccccc1`, for which the compound was called inactive in [1] and in assay [2]. In addition, the activity change, negative = inhibition in [3] (at 57.5 µM (top of the series)) was 0.679% (inactive). Moreover, the max response in assay [3] (setting [11]) was -8.09%; in assay [3] (setting [12]), -9.3%. Further, the Potency entry in assay [4], in assay [5], in assay [6], in [9] and in assay [10] was “inactive” throughout.

`O=C(O)C1=CCCNC1`: the result in assay [1] and in [2] was inactive. Also, the activity change, negative = inhibition in assay [3] (at 57.5 µM (top of the series)) was 5.3% (inactive) and 2.39% (inactive) and 0.0791% (inactive). The max response was 11.8% and 11.1% and -5.85% in [3] (setting [11]); 19.5% and 15.3% and -4.32% in [3] (setting [12]). The Potency result in assay [4], in [5], in assay [6], in assay [7], in assay [8] and in assay [9] was “inactive” throughout. Also, in assay [10], the Potency result is “inactive”.

For `CC(C)NC[C@H](O)COc1ccc(CC(N)=O)cc1`, the result in [1] and in assay [2] was inactive. For the same compound, the activity change, negative = inhibition was -3.22% (inactive) and -3.29% (inactive) in [3] (at 25.7 µM (top of the series)); 0.49% (inactive) and -5.77% (inactive) in assay [3] (at 57.5 µM (top of the series)). In addition, the max response was -3.12% [middle of 4 runs] in [3] (setting [11]) and -2.86% [middle of 4 runs] in assay [3] (setting [12]). Further, the Potency result in assay [4], in assay [5], in assay [7], in assay [8], in [9] and in assay [10] was “inactive” throughout.
